According to PubChem BioAssay (NCATS):
Results filed as inconclusive are left out. Activity calls are given as the source filed them. Calls follow the shape of the dose curve; as a rule, active = well fitted inhibition curve with a large enough effect; inconclusive = small, poorly fitted or top-dose-only effect; inactive = no such curve, though single readings can be large or run the other way.

test: qHTS for Inhibitors of the Aldehyde Dehydrogenase Family (ALDH1A2, ALDH1A3, ALDH2, ALDH3A1) (AID 2061307); settings: ALDH inhibition qHTS; series mostly up to 50.3 µM; activity change, negative = inhibition: at the top concentration; also: nearly all actives have a fitted effect of over 50% in size; as to Potency: test system not described further here
% is scaled to controls: 0 for no effect and ±100 for the full control effect; potency is read from the fitted curve at half-maximal effect.

SMILES | Potency | activity change, negative = inhibition
CC1(C)CC2CC(C)(CN2S(=O)(=O)c2ccc(C(=O)Nc3cccc(S(=O)(=O)N4CCOCC4)c3)cc2)C1 (stereo not given) | 0.447 µM (active) | –
COc1cccc(CNc2ccc(S(=O)(=O)Nc3ccc(C4CCNCC4)cc3)cc2)c1O | – | 70.5% (inactive)
O=C(O)CSc1cc(NS(=O)(=O)c2ccc(Br)cc2)c2ccccc2c1O | – | 3.54% (inactive)
CC(C)(C)OC(=O)N1CCN(c2ccc(NCc3ccc4c(-c5ccc(F)cc5)cc(=O)oc4c3)cc2)CC1 | 5.04 µM (active) | –
CC(=O)Nc1ccc(OC2=NS(=O)(=O)c3ccccc32)cc1 | – | 8.8% (inactive)
CC1CC(O)CC(C)(C)C1(O)CCO (stereo not given) | – | -11.7% (inactive)
O=C(O)c1ccccc1OC1=NS(=O)(=O)c2ccccc21 | – | 5.35% (inactive)
COc1cc([C@@H](O[C@@H]2O[C@H](CO)[C@@H](O)[C@H](O)[C@H]2O)[C@@H]2CO[C@H](c3ccc(O)c(OC)c3)[C@H]2CO)ccc1O | – | -11% [at 34.4 µM] (inactive)
C[C@H](N)C(=O)Nc1cccc(-c2nn3c(=O)cc(N4CCNCC4)nc3s2)c1 | – | 64.8% (inactive)
COc1ccc(C2Nc3ccccc3C(=O)N2Cc2ccccc2)cc1COc1ccc(Cl)cc1 (stereo not given) | 5.65 µM (active) | –
NC1CCN(c2nc(-c3ccc(Br)cc3)cs2)CC1 | – | 27.6% (inactive)
O=C(O)c1cccc(S(=O)(=O)Nc2nccs2)c1 | – | 3.98% (inactive)
COc1ccc(CCCN2CCC(COC(c3ccccc3)c3ccccc3)CC2)cc1 | – | 99.2% (inactive)
O=C(Nc1ccc(Cl)c(Cl)c1)Nc1ccc(-c2ccncc2)s1 | – | -12.6% (inactive)
COc1ccc(C2Nc3ccccc3C(=O)N2Cc2ccccc2)cc1COc1cccc(C(F)(F)F)c1 (stereo not given) | – | -29.3% (inactive)
S=C(Nc1cc(Cl)ccn1)N1CCN(c2cccc(Cl)c2Cl)CC1 | 3.98 µM (active) | –
O=C(/C=C/c1ccc2c(c1)OCO2)Nc1cccc([S+](=O)([O-])Nc2ccccc2F)c1 | – | 25.4% (inactive)
O=C(Nc1ccc2ccccc2c1)Nc1nnc(Br)s1 | 15.8 µM (active) | –
CN(C)c1ccc(/C=C/C(=O)Nc2cccc([S+](=O)([O-])Nc3ccccc3F)c2)cc1 | – | -18.1% (inactive)
Cc1c(Cl)cccc1NS(=O)(=O)c1cc2c(cc1Cl)CCC(=O)N2 | – | -23.4% (inactive)

SMILES | Potency | activity change, negative = inhibition
Nc1ccc2c(c1)S(=O)(=O)NC2=O | – | 1.99% (inactive)
COc1ccc(C(=O)N(Cc2ccccc2)Cc2ccc(OC)c(COc3ccc(NC(C)=O)cc3)c2)c(O)c1 | – | -24% (inactive)
N[C@@H](CO)C(=O)Nc1ccc(Cl)cc1C(=O)c1ccc[nH]1 | – | -18.9% (inactive)
Cc1cc(N[S+](=O)([O-])c2ccc(NC(=O)Cc3ccc4nccnc4c3)cc2)no1 | – | -14.4% (inactive)
Cc1cnc(-c2ccccc2C(F)F)nc1NCc1ccc(-n2ccnn2)cc1 | 4.47 µM (active) | –
Cc1ccc(OCCn2c(CCNC(=O)c3cccs3)nc3ccccc32)cc1 | – | -3.11% (inactive)
COc1cc(/C=C/C(=O)OC[C@H]2O[C@H](O[C@]3(CO)O[C@H](CO)[C@@H](O)[C@@H]3O)[C@H](O)[C@@H](O)[C@@H]2O)cc(OC)c1O | – | -14.4% [at 34.4 µM] (inactive)
N#Cc1nc(Nc2cccc(F)c2)nc(NC2CCCC2)n1 | 3.55 µM (active) | –
c1ccc(CN(Cc2ccccc2)Cc2nnc(-c3cc4ccccc4[nH]3)s2)cc1 | 11.2 µM (active) | –
Cc1ccc(OCCn2c(CCNC(=O)c3cccnc3)nc3ccccc32)cc1 | – | -0.914% (inactive)
O=C([C@H](Cc1ccc(O[S+](=O)([O-])c2cccc3cccnc23)cc1)N[S+](=O)([O-])c1ccccn1)N1CCN(c2ccccc2)CC1 | – | -3.91% (inactive)
CCCc1nnc(-c2cnn(C)c2N)n1CCCn1ccnc1 | – | -6.33% (inactive)
Cc1nnc(-c2cnn(C)c2N)n1CCc1ccccc1 | – | -1.98% (inactive)
O=C(CCCc1ccc2cccnc2n1)NCc1cc(-c2ccc(F)c(C(F)(F)F)c2)no1 | – | 24.2% (inactive)
O=C(Nc1cccc([S+](=O)([O-])Nc2ccccc2F)c1)c1ccccc1 | – | -2.69% (inactive)
CC(C)c1ccccc1-c1nc(NCC2CCN(c3cccnc3)CC2)c2ccccc2n1 | – | -8.47% (inactive)
FC(F)(F)c1ccc(-c2nc(-c3nnc4n3CCCCC4)c(C(F)(F)F)o2)cc1 | – | 4.96% (inactive)
N=c1c2c(ncn1-c1ccccc1)Oc1ccc3ccccc3c1C2c1ccc2c(c1)OCCO2 (stereo not given) | – | 308% (inactive)
COc1ccc(C2Nc3ccccc3C(=O)N2Cc2ccc(C(C)(C)C)cc2)cc1COc1ccc(NC(C)=O)cc1 (stereo not given) | 3.57 µM (active) | –
O=C1NS(=O)(=O)c2cc(Br)ccc21 | – | 4.26% (inactive)
